Reference: PubChem BioAssay AID1159580 (chemical genetic matrix, 2015)
“And” between values parts separate entries of the source, which are not always exact repeats. Identical values can stand only once. Screen size: about 5,500 compounds; about 2,000 (36%) were called active. About 18% were inconclusive and are not listed. Cut-off read from the data, not from the text of the source: active = normalized growth mostly below about 0.91 (no sharp cut-off); inconclusive = no clear call, values can overlap the other calls; inactive = mostly above about 0.92. The list shows a part of the results.

Assay: chemical genetic growth profiling, strain panel (AID 1159580);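 note: tested at 20 µM; growth read once vehicle control cultures reached saturation at 30 °C; 1 = growth at the plate median or of vehicle wells; lower values mean less growth of the strain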
Settings: S. cerevisiae deletion strains, growth OD

Measured: normalized growth

C[C@]12CCC3C(CC[C@H]4C[C@@H](O)CC[C@]34C)C1CCC2=O (some centres undefined)
active: locus YAL021C, strain ccr4, stronger effect = lower value 0.854 | locus YAL026C, strain drs2, stronger effect = lower value 0.505 | locus YBR009C, strain hhf1, stronger effect = lower value 0.896 | locus YCL029C, strain bik1, stronger effect = lower value 0.842 | locus YDL035C, strain GPR1, stronger effect = lower value 0.697 | locus YDL192W, strain arf1, stronger effect = lower value 0.838 | locus YDR137W, strain rgp1, stronger effect = lower value 0.48 | locus YDR162C, strain NBP2, stronger effect = lower value 0.585 | locus YDR195W, strain ref2 1.44 [resistant] | locus YDR318W, strain mcm21, stronger effect = lower value 0.764 | locus YDR392W, strain spt3, stronger effect = lower value 0.224 | locus YDR502C, strain sam2, stronger effect = lower value 0.749 | locus YEL061C, strain CIN8, stronger effect = lower value 0.908 | locus YER155C, strain BEM2, stronger effect = lower value 0.856 | locus YER167W, strain BCK2, stronger effect = lower value 0.872 | locus YFR010W, strain ubp6, stronger effect = lower value 0.9 | locus YGL086W, strain mad1, stronger effect = lower value 0.9 | locus YGL248W, strain PDE1, stronger effect = lower value 0.696 | locus YGL253W, strain hxk2, stronger effect = lower value 0.87 | locus YGR078C, strain PAC10, stronger effect = lower value 0.843 | locus YGR135W, strain pre9, stronger effect = lower value 0.711 | locus YHR129C, strain ARP1, stronger effect = lower value 0.766 | locus YHR142W, strain chs7, stronger effect = lower value 0.853 | locus YHR200W, strain rpn10, stronger effect = lower value 0.883 | locus YIL066C, strain RNR3, stronger effect = lower value 0.628 | locus YIR030C, strain dcg1, stronger effect = lower value 0.868 | locus YJL164C, strain tpk1, stronger effect = lower value 0.859 | locus YJL166W, strain qcr8, stronger effect = lower value 0.877 | locus YJL187C, strain SWE1 (second series), stronger effect = lower value 0.796 | locus YJR075W, strain HOC1, stronger effect = lower value 0.857 | locus YKL009W, strain mrt4, stronger effect = lower value 0.832
0.785 (active) and 0.897 (inactive): locus YHR030C, strain SLT2, stronger effect = lower value
inactive: locus YAL030W, strain snc1, stronger effect = lower value 1.01 | locus YBL061C, strain skt5, stronger effect = lower value 1.02 | locus YBR021W, strain FUR4, stronger effect = lower value 0.857 | locus YBR023C, strain chs3, stronger effect = lower value 0.989 | locus YBR171W, strain sec66, stronger effect = lower value 1.01 | locus YBR229C, strain ROT2, stronger effect = lower value 1.02 | locus YBR231C, strain swc5, stronger effect = lower value 1 | locus YBR279W, strain paf1, stronger effect = lower value 0.994 | locus YCL011C, strain gbp2, stronger effect = lower value 0.937 | locus YCL016C, strain dcc1, stronger effect = lower value 0.916 | locus YCL061C, strain MRC1, stronger effect = lower value 0.961 | locus YCL069W, strain vba3, stronger effect = lower value 1.01 | locus YCR088W, strain abp1, stronger effect = lower value 1.05 | locus YDL005C, strain med2, stronger effect = lower value 1.03 | locus YDL040C, strain nat1, stronger effect = lower value 1.05 | locus YDL074C, strain BRE1, stronger effect = lower value 0.792 | locus YDL101C, strain DUN1, stronger effect = lower value 0.918 | locus YDL185W, strain tfp1, stronger effect = lower value 0.949 | locus YDR001C, strain nth1, stronger effect = lower value 1.05 | locus YDR069C, strain doa4, stronger effect = lower value 0.979 | locus YDR101C, strain arx1, stronger effect = lower value 0.95 | locus YDR159W, strain sac3, stronger effect = lower value 0.938 | locus YDR297W, strain sur2, stronger effect = lower value 1.02 | locus YDR334W, strain swr1, stronger effect = lower value 1.08 | locus YDR335W, strain msn5, stronger effect = lower value 1.02 | locus YDR388W, stronger effect = lower value 0.935 | locus YEL003W, strain gim4, stronger effect = lower value 0.977 | locus YEL037C, strain rad23, stronger effect = lower value 1.03 | locus YEL061C, strain CIN8 (second series), stronger effect = lower value 1.04 | locus YER015W, strain faa2, stronger effect = lower value 1.04 | locus YER016W, strain bim1, stronger effect = lower value 1.03 | locus YER110C, stronger effect = lower value 1.03 | locus YER111C, strain swi4, stronger effect = lower value 1.03 | locus YER155C, strain BEM2 (second series), stronger effect = lower value 1 | locus YGL078C, strain dbp3, stronger effect = lower value 0.931 | locus YGL167C, strain pmr1, stronger effect = lower value 1.03 | locus YGL173C, strain kem1, stronger effect = lower value 0.943 | locus YGL227W, strain vid30, stronger effect = lower value 1.06 | locus YGL240W, strain doc1, stronger effect = lower value 0.968 | locus YHR013C, strain ard1, stronger effect = lower value 0.899 | locus YHR027C, strain rpn1, stronger effect = lower value 1.03 | locus YHR079C, strain IRE1 (second series), stronger effect = lower value 0.94 | locus YHR079C, strain IRE1, stronger effect = lower value 0.893 | locus YHR094C, strain hxt1, stronger effect = lower value 1.03 | locus YIL073C, strain SPO22, stronger effect = lower value 0.735 | locus YIL125W, strain kgd1, stronger effect = lower value 0.98 | locus YJL092W, strain hpr5, stronger effect = lower value 0.988 | locus YJL095W, strain BCK1 (second series), stronger effect = lower value 0.923 | locus YJL115W, strain asf1, stronger effect = lower value 1.04 | locus YJL129C, strain trk1, stronger effect = lower value 0.948 | locus YJL134W, strain LCB3, stronger effect = lower value 1.02 | locus YJL154C, strain vps35, stronger effect = lower value 1.06 | locus YJL168C, strain set2, stronger effect = lower value 1.03 | locus YJL187C, strain SWE1, stronger effect = lower value 1.03 | locus YJR043C, strain POL32, stronger effect = lower value 0.895 | locus YJR066W, strain TOR1, stronger effect = lower value 0.875
0.309 (active) and 0.911 (inactive): locus YJL095W, strain BCK1, stronger effect = lower value
